# Measurements: the supplement of paper PMC9694430
# System: T1, LOC_OS04G38480-cb003
# T1 sequence (whole entry): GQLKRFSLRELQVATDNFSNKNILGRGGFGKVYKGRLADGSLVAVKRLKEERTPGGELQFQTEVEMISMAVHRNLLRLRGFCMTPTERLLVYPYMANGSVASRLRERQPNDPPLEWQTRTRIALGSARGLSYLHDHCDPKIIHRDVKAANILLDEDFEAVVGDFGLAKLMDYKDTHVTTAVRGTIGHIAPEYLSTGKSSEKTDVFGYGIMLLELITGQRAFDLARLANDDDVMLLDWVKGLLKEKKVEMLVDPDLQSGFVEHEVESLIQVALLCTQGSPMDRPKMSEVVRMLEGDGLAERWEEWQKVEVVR
# Assay: thermal shift delta Tm vs DMSO control; higher = stronger stabilization (binding)
# Conditions: 12.5 µM; protein concentration 2 µM
# In short: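 The melting temperature shift given here is a triplicate mean, measured against protein that received only DMSO. Melting temperatures came from Boltzmann fits of differential scanning fluorimetry data on E. coli-expressed, purified rice kinase domain constructs. Each 19.5 μl well contained 2 μM kinase, 100 mM potassium phosphate pH 7.5, 150 mM NaCl, 10% glycerol, 5 × SYPRO Orange and compound in DMSO. Plates were scanned from 25°C to 95°C at 0.05°C/s.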
row,SMILES,thermal shift delta Tm [°C]
1,COc1cc(OC)cc(-c2cc3cnc(N)nc3nc2NC(=O)NC(C)(C)C)c1,0.52
2,COc1cc2nccc(Oc3ccc(NC(=O)C4(C(=O)Nc5ccc(F)cc5)CC4)cc3)c2cc1OC [Cabozantinib malate (XL184)],1.59
3,COc1ncc(-c2ccc3nccc(-c4ccnnc4)c3c2)cc1NS(=O)(=O)c1ccc(F)cc1F,1.39
4,Cc1cc(C(C)Nc2ccccc2)c2nc(N3CCOCC3)cc(=O)n2c1 (stereo not drawn),0.36
5,FC(F)(F)c1ccc(CNc2ccc(Cc3c[nH]c4ncc(Cl)cc34)cn2)cn1 [Pexidartinib (PLX3397)],4.16
6,NC(=O)c1ccc(N(C(N)=O)c2c(F)cccc2F)nc1-c1ccc(F)cc1F,-0.04
7,NCC(=O)Nc1ccc(-n2nc(C(F)(F)F)cc2-c2ccc3c(ccc4ccccc43)c2)cc1,1.25
8,CCn1c(-c2nonc2N)nc2c(C#CC(C)(C)O)ncc(OC[C@H]3CCCNC3)c21,0.66
9,Nc1cccc(S(=O)(=O)N2CCCN(S(=O)(=O)c3ccc4c(c3)OCCO4)CC2)c1,1.86
10,C[C@@H]1COC(Nc2ccc3ncnc(Nc4ccc(OCc5nccs5)c(Cl)c4)c3c2)=N1 [Varlitinib],1.56
11,Cc1cc2c(F)c(Oc3ncnn4cc(OC[C@@H](C)OC(=O)[C@H](C)N)c(C)c34)ccc2[nH]1,0.59
12,CNC(=O)c1ccc(-c2cnc3ncc(Cc4ccc5ncccc5c4)n3n2)cc1F,2.02
13,CN(C)C/C=C/C(=O)Nc1cc2c(Nc3ccc(F)c(Cl)c3)ncnc2cc1O[C@H]1CCOC1 [Afatinib (BIBW2992)],0.66
14,O=c1cc(N2CCOCC2)oc2c(-c3ccc4c(c3)OCCO4)csc12,1.22
15,C=CC(=O)Nc1cc(Nc2nccc(-c3c[nH]c4ccccc34)n2)c(OC)cc1N(C)CCN(C)C,2.42
16,Nc1nccc(Oc2ccc3c(C(=O)Nc4cccc(C(F)(F)F)c4)cccc3c2)n1,1.77
17,CC(C)(C)c1nc(-c2ccc(NC(=O)Nc3cccc(C(F)(F)F)c3)c3ccccc23)c2c(N)nccn12 [kira6],1.58

row,SMILES,thermal shift delta Tm [°C]
1,COc1ccc(-c2cc3c(C)nc(N)nc3n([C@H]3CC[C@H](OCCO)CC3)c2=O)cn1,1.08
2,O=C(O)c1cc(O)c2c(c1)[C@@H]([C@H]1c3cc(C(=O)O)cc(O)c3C(=O)c3c(O[C@@H]4O[C@H](CO)[C@@H](O)[C@H](O)[C@H]4O)cccc31)c1cccc(O[C@@H]3O[C@H](CO)[C@@H](O)[C@H](O)[C@H]3O)c1C2=O [Sennoside B],3.9
3,NC(=O)c1cnc2[nH]ccc2c1N[C@@H]1[C@@H]2CC3C[C@H]1C[C@@](O)(C3)C2,2.99
4,C=CC(=O)Nc1cccc(Nc2nc(Nc3ccc(OCCOC)cc3)ncc2F)c1,3.75
5,CCS(=O)(=O)Nc1ccc2c(c1)/C(=C(/Nc1ccc(CN3CCCCC3)cc1)c1ccccc1)C(=O)N2 [Hesperadin],4.11
6,COc1cc2c(cc1OC)[C@@H]1C(=O)c3ccc4c(c3O[C@@H]1CO2)C=CC(C)(C)O4 [Deguelin],1.39
7,Cc1cc(Nc2cc(N3CCN(C)CC3)nc(/C=C/c3ccccc3)n2)n[nH]1 [ENMD-2076 L-(+)-Tartaric acid],2.07
8,Cc1ccc(NC(=O)c2ccc(CN3CCN(C)CC3)cc2)cc1Nc1nc(-c2cccnc2)cs1 [Masitinib (AB1010)],0.69
9,C=CC(=O)N1CC[C@@H](Oc2nc(Nc3ccc(N4CCC(N5CCN(C)CC5)CC4)cc3)c(C(N)=O)nc2CC)C1 [Naquotinib(ASP8273)],3.19
10,N#CC(=C(/N)Sc1ccccc1N)/C(C#N)=C(\N)Sc1ccccc1N,-1.15
11,COc1cc2/c(=N/c3ccc(Br)cc3F)nc[nH]c2cc1OCC1CCN(C)CC1 [Vandetanib (ZD6474)],3.76
12,O=C(Nc1cccc(C(F)(F)F)c1)c1cccc2cc(Oc3cc(CO)ncn3)ccc12,1.4
13,CS(=O)(=O)CCNCc1ccc(-c2ccc3ncnc(Nc4ccc(OCc5cccc(F)c5)c(Cl)c4)c3c2)o1 [Lapatinib],3.11
14,c1cn2cc(-c3ccc4cn[nH]c4c3)nc(Nc3ccc(N4CCOCC4)cc3)c2n1 [Entospletinib (GS-9973)],2.56
15,CS(=O)(=O)c1cccc(CNc2nc(Nc3ccc4c(c3)CCC(=O)N4)ncc2C(F)(F)F)c1,2.37
16,CN1CCN(Cc2ccc(NC(=O)Nc3ccc(Oc4ccnc(N)n4)cc3)cc2C(F)(F)F)CC1,2.07
